A selection: hits, their analogues and other compounds. The true share with any hit is near 2.4%.
Wnt act: activators of Wnt/beta-catenin signaling; Wnt/beta-catenin reporter cell assay, activator, plate reader; activation, % at 9.35 µM; 300,000 tested, 1.2% active; AID 743398; in the data active = activation above about 30%, passing the limit was not always enough
DYRK1A inh: Dyrk1A (rat) kinase inhibition; ADP-Glo luminescence, NFATc1 peptide; inhibition, % at 12.5 µM; 310,000 tested, 0.43% active; AID 504441
INS-1E GSIS act: primary screen for activators of insulin secretion dependent on glucose, INS-1E cells, GLuc reporter luminescence; INS-1E GLuc reporter insulin secretion, 2-3 h; 370,000 tested, 0.61% active; activation, % at 16.6 µM;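 active = lowest replicate activation of at least 40%, so every replicate reaches that level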
miR-122 sensor: inhibitors of miR-122 in Huh7 cells; activation (reporter increase), % at 12.5 µM; Huh7 miR-122 Renilla luciferase sensor, 48 h; neutral wells = 0, positive control = 100; 340,000 tested, 0.3% active;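 active = mean replicate activation score at least 90 and every replicate individually at or above 90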;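 note: higher luciferase means less miR-122 activity so hits act as miR-122 inhibitors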
NSD2 HMT inh: inhibitors of human histone methyltransferase NSD2; O96028; NSD2 peptide methylation, AlphaScreen, 120 min; inhibition, % at 12.5 µM; 310,000 tested, 0.54% active; AID 743445
Target sequence (O96028 whole entry, looked up): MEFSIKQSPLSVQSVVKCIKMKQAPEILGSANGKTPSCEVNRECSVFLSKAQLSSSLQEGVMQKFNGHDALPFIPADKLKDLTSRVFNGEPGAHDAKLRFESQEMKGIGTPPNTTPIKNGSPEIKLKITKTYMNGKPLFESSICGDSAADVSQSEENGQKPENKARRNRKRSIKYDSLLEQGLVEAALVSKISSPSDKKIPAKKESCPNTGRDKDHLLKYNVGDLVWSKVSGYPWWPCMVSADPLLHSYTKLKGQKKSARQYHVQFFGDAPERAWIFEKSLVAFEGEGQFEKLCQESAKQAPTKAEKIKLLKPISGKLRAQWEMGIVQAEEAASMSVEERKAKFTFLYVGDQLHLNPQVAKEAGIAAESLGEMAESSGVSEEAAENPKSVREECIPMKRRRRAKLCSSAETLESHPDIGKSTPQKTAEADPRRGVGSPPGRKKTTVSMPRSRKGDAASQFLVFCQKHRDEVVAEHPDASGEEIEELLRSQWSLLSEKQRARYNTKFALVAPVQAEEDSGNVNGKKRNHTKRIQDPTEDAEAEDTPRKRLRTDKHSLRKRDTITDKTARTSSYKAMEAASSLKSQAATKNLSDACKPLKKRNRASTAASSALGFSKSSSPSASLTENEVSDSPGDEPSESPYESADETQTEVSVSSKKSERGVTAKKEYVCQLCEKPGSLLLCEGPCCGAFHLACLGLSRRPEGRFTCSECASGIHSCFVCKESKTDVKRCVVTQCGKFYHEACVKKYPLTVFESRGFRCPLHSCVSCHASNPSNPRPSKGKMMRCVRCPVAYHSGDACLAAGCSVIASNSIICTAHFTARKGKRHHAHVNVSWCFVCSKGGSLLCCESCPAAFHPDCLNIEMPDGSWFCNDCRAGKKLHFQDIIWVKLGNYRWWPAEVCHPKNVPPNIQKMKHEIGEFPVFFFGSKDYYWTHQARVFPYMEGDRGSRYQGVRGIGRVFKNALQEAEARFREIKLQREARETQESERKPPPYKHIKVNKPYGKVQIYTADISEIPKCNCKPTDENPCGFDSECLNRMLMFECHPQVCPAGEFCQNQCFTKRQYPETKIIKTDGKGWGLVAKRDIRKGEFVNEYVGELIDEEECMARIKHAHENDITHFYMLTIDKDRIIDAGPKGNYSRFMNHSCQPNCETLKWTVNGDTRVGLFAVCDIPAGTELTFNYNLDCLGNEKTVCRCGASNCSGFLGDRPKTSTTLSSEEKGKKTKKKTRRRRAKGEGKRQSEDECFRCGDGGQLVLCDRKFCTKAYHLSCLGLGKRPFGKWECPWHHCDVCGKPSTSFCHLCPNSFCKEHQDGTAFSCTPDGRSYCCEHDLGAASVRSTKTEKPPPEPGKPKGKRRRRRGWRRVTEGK
MITF act: increases MITF-driven TRPM1 promoter luciferase signal. SK-MEL-5 TRPM1-promoter luciferase, 24 h; % of positive control, neutral wells = 0. 300,000 tested, 0.75% active. AID 588334. activation, % at 12.5 µM;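 active = mean activation of at least 80% with every replicate also reaching 80%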
Alpha artifact: AlphaScreen assay artifact in NSD2 counter-screen; AlphaScreen artifact counterscreen, preloaded methylated H4 peptide; AC35, µM (highest dose often 10 µM); shares compounds with NSD2 HMT inh; 1,500 tested, 9.4% active; call rule not given here
A number is an active result; n = inactive; x = no result given. Cut-off read from the data, not from the text of the source, unless noted: active = inhibition above about 50%; inactive = the rest.

SMILES	Wnt act	DYRK1A inh	INS-1E GSIS act	miR-122 sensor	NSD2 HMT inh	MITF act	Alpha artifact
CNC[C@H]1Oc2ccc(NC(=O)Nc3ccc(F)cc3)cc2C(=O)N([C@H](C)CO)C[C@@H]1C	x	x	n	n	x	x	x
COc1cccc(NC(=O)COC(=O)c2n[nH]c3ccccc23)c1	x	x	x	x	n	x	x
COc1ccc(C)cc1COC(=O)c1[nH]c(C)c(C(C)=O)c1C	n	n	n	n	54.6	n	n
CCOc1ccc(S(=O)(=O)N2CCCC(C(=O)N3CCOCC3)C2)cc1Cl (centres undefined)	n	n	n	n	n	n	x
CCN(CC)CCC(=O)c1ccc(F)cc1	n	n	n	x	59	n	n
CC(C)[C@@H]1COCc2cn(nn2)CC[C@H](Cc2ccc(-c3ccccc3)cc2)C(=O)N1	x	x	n	x	x	x	x
CCC(=O)Nc1ccc2c(c1)C(=O)N(C)C[C@@H](OC)[C@H](C)CN(C(=O)c1cnccn1)[C@@H](C)CO2	x	x	n	x	x	x	x
CC(=O)N=Cc1c(C)c(C#N)c(=O)n(C)c1O	n	n	n	x	101	n	n
Cc1ccccc1N1CC(C(=O)Nc2ccc(S(=O)(=O)N3CCOCC3)cc2)CC1=O (centres undefined)	n	n	n	n	85	n	n
C[C@H]1CCCCO[C@@H](CN(C)Cc2ccc3c(c2)OCO3)[C@@H](C)CN([C@@H](C)CO)C(=O)c2cc(NS(=O)(=O)c3ccc(Cl)cc3)ccc2O1	x	x	n	n	x	x	x
CO[C@@H]1CN(C)C(=O)c2cc(NS(=O)(=O)c3ccccc3)ccc2OC[C@H](C)N(Cc2ccccn2)C[C@H]1C	x	x	n	n	x	x	x
CCOc1ccc(N2CC(C(=O)NCCc3c[nH]c4ccc(OC)cc34)CC2=O)cc1 (centres undefined)	n	n	n	n	88.2	n	n
O=C(Cc1ccc(Br)cc1)Nc1ncc([N+](=O)[O-])s1	n	n	x	n	50	x	n
O=C(OC(C(=O)NC1CCCCC1)c1ccccn1)c1cccs1 (centres undefined)	x	n	x	n	114	n	n
COC1=C(Br)C(=O)c2nc(C)ccc2C1=O	n	x	n	n	186	x	n
O=C1C(=C(I)I)c2ccccc2-c2ccccc21	n	x	n	x	131	n	n
CCN(CC)CCCNc1nc(-n2nc(C)cc2C)nc2sc3c(c12)CC(C)(C)OC3	n	n	n	x	75.6	n	n
COc1ccc2c3c([nH]c2c1)[C@H](CO)N(C(C)=O)CC31CN(C(=O)c2cccc(F)c2)C1	x	x	n	x	x	x	x
Cc1noc(C)c1S(=O)(=O)Nc1ccc2c(c1)C(=O)N([C@@H](C)CO)C[C@H](C)[C@H](CN(C)Cc1ccc3c(c1)OCO3)OCCCC[C@@H](C)O2	x	x	n	n	x	x	x
O=C(c1ccc(Cl)cc1Cl)N1CCc2ccccc21	n	n	n	n	n	n	x
CCc1ccc(N2CN=c3s/c(=C\c4ccccc4)c(=O)n3C2)cc1	n	n	n	n	61.1	x	n
COc1ccc(C#Cc2ccc([C@@H]3[C@H](CO)N4C(=O)CN(C(=O)Nc5ccccc5F)C[C@@H]34)cc2)cc1	x	x	n	x	x	x	x
CCCCn1c(Cn2nc(C(=O)O)c3ccccc3c2=O)nc2cc(S(N)(=O)=O)ccc21	n	n	n	x	102	n	n
COc1ccc2noc3c2c1C(=O)c1ccccc1-3	n	n	n	n	107.5	n	n
C[C@@H]1CCCCO[C@@H](CN(C)C(=O)NC2CCCCC2)[C@H](C)CN([C@H](C)CO)C(=O)c2cc(NS(=O)(=O)c3ccccc3)ccc2O1	x	x	n	n	x	x	x
SMILES	Wnt act	DYRK1A inh	INS-1E GSIS act	miR-122 sensor	NSD2 HMT inh	MITF act	Alpha artifact
Cc1ccc(NC(=O)CN(C)CCOc2ccccc2)c([N+](=O)[O-])c1	n	n	n	n	74.5	n	n
CC(=O)c1ccc(N=Nc2c(C)[nH][nH]c2=O)cc1	n	n	x	n	n	x	x
CCCC(=O)Nc1ccc2c(c1)OC[C@H](C)N(C(=O)C1CCCC1)C[C@H](C)[C@H](OC)CN(C)C2=O	x	x	n	n	x	x	x
CCNCCC(=O)N1c2ccccc2Sc2ccc(C(F)(F)F)cc21	n	n	n	n	78	n	n
C[C@@H]1CN([C@H](C)CO)C(=O)c2cc(NC(=O)NC3CCCCC3)ccc2O[C@H]1CN(C)S(=O)(=O)c1ccccc1	x	x	n	n	x	x	x
Cc1ccc(C)c(NC(=S)Nc2cccnc2)c1	n	n	n	n	n	n	x
CCN(CC)CCCNC(=O)C1CCN(C(=O)c2oc3cc4sc(N(C)C)nc4cc3c2C)CC1	n	n	n	n	56.7	n	n
Cc1ccc(-n2nnnc2-c2ccccc2Br)cc1	n	x	n	n	n	x	x
O=C(C[C@H]1C[C@H]2c3cc(NS(=O)(=O)c4ccc(F)cc4)ccc3O[C@H]2[C@@H](CO)O1)NCc1ccncc1	x	x	n	n	x	x	x
O=C(O)C=C1C2CC3CC(C2)CC1C3	n	n	x	n	50	n	n
CC(=O)C1=C(O)C(=O)N(CCc2c[nH]c3ccccc23)C1c1ccco1 (centres undefined)	n	n	n	n	61	n	n
CC1(C)Cc2c(c(-c3ccco3)[nH]c(=O)c2C#N)CS1	n	n	x	n	94.2	n	n
O=C(O)c1ccc(-n2cccc2/C=N\NC(=O)c2cc3cc(Br)ccc3o2)cc1	n	n	n	n	57.7	n	n
O=C(C[C@@H]1CC[C@H]2[C@@H](COC[C@@H](O)CN2Cc2ccccc2F)O1)N1CCc2ccccc2C1	x	x	n	n	x	x	x
CCN1CCCCC(=N/O)/C(=N/O)CCCC1	n	n	n	n	71	n	n
COc1cc2c(oc(=O)c3cc(C)cc(OC)c32)c2c(C3OC(C)C(O)C(C)(O)C3O)ccc(O)c12 (centres undefined)	n	n	x	n	86	x	n
Cc1ccc(-n2c(C)cc(/C=N/NC(=O)CC3(C)OCCO3)c2C)c(C)c1	x	n	x	n	n	n	x
Cc1cc(=O)n(-c2ccc3ccccc3n2)[nH]1	x	n	x	n	85.9	n	n
Cc1cc(OCC(=O)Nc2ccccc2N2CCCCC2)ccc1C(C)C	n	n	n	x	77	n	n
CCOC(=O)c1c(C)oc2c1c(C=NCc1ccccn1)c(O)c1ccccc12	n	n	x	x	x	n	x
O=C(NC1CCCC1)c1cc(-c2ccc(Cl)cc2Cl)on1	n	n	n	n	89	97	n
N#Cc1cc2ccc(N3CCOCC3)cc2cc1C#N	n	n	n	n	120	n	n
CCCC(=O)Nc1cc(C)cn(Cc2c(F)cccc2Cl)c1=O	n	n	n	n	76	x	n
Cn1cnc(CCNC(=O)C[C@@H]2CC[C@H]3[C@@H](COC[C@H](O)CN3C(=O)Nc3ccccc3)O2)c1	x	x	n	n	x	x	x
CCn1c(O)c(/C=N/n2cnnc2)sc1=S	x	n	x	n	67.3	n	n
O=C(Nc1cccnc1)c1ccc(COc2ccccc2Cl)o1	n	n	x	n	127	n	n
Cc1ccc(C(=O)Nc2sc3c(c2C(=O)O)CCCCC3)o1	x	n	n	n	n	n	x
COc1ccc(CCC(=O)Nc2ccc(S(=O)(=O)Nc3nccc(C)n3)cc2)cc1	n	n	n	n	76.3	n	n

Screening results deposited in PubChem by Broad Institute.
